Nuclear beta-catenin stimulation and insulin secretion stimulation data for 39 compounds are collected here from PubChem BioAssay.

Activity calls are given as the source filed them.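 The calls were made as follows: active = compound raises insulin release from rat beta cells at 5 mM glucose, no numeric limit stated; inactive = the rest.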
Also: reference of the scale not given here.

One experiment is described as follows: stimulators of nuclear beta-catenin in C2C12, primary screen, imaging, WNT3A-conditioned medium, mouse C2C12, NPC library (AID 1117326). Conditions: stimulation, at 2 µM, stronger effect = higher value.
For `CCCCCCCC/C=C/C(=O)O`, the nuclear beta-catenin stimulation is 0.6%.
Same read-out and setting: next, `O=C(OCC(COC(=O)c1cccnc1)(COC(=O)c1cccnc1)COC(=O)c1cccnc1)c1cccnc1`: -0.3%.
Take `CCCCC(O)/C=C(C)/C=C/C=C/C(=O)N1CCCC1=O` (stereo not drawn): the nuclear beta-catenin stimulation is -0.4%.
Still for that read-out and setting: next, `CCCCCCCC/C=C\CCCCCCCCN`: 2.6%.
As for `C[N+](C)(CCOc1ccccc1)Cc1cccs1`, the nuclear beta-catenin stimulation turned out to be 1.1%.
`CCCOc1ccc2c(c1)CC[C@@H]1[C@@H]2CC[C@]2(C)C(OC)CC[C@@H]12` (stereo partly drawn): the nuclear beta-catenin stimulation turned out to be 0%.
For the compound `NS(=O)(=O)c1ccc(Cl)c(S(N)(=O)=O)c1`, the nuclear beta-catenin stimulation is -1%.
Same read-out and setting: next, `COc1ccc2c(c1)c(CC(=O)OC/C=C(\C)CC/C=C(\C)CCC=C(C)C)c(C)n2C(=O)c1ccc(Cl)cc1`: 3%; `O=S(=O)(O)CC(S)CS` (stereo not drawn): -0.1%.
Regarding `Cc1ccc2ccc(Cl)cc2n1`, the nuclear beta-catenin stimulation was -2.1%.
For the compound `NC(=O)NS(=O)(=O)c1ccc(Cl)cc1`, the nuclear beta-catenin stimulation amounted to 16.9%.
Consider `COc1cccc(CCc2ccccc2OCC(CN(C)C)OC(=O)CCC(=O)O)c1` (stereo not drawn), for which the nuclear beta-catenin stimulation amounted to 3.9%.
On to `Cc1cc(O)c(Cl)c(C)c1Cl`, for which the nuclear beta-catenin stimulation is -0.1%.
The same measure, in the same setting: the value for `COc1cccc2c1C(=O)c1c(O)c3c(c(O)c1C2=O)C[C@@](O)(C(=O)CO)C[C@@H]3O[C@H]1C[C@H](N)[C@H](O[C@@H]2CCCCO2)[C@H](C)O1` was 79.4%.
On the same count and under the same terms, the value for `CCCCCCCCCC(=O)O` was 0.7%; that for `O=C(CCN1CCC(c2ccccc2)C1)c1ccc2c(c1)OCCO2` (stereo not drawn) was 0.5%; that for `CNC(=O)c1cnn(-c2nc(N)c3ncn([C@@H]4O[C@H](CO)[C@@H](O)[C@H]4O)c3n2)c1` was 4.8%.
The same measure, in the same setting: the value for `O=C(O)Cc1cn(-c2ccccc2)nc1-c1ccc(Cl)cc1` was 1.2%.
Consider `CC1(S(=O)(=O)O)CC(=O)c2ccccc2C1=O` (stereo not drawn), for which the nuclear beta-catenin stimulation was -0.2%.
In the case of `OCCCc1ccccc1`, the nuclear beta-catenin stimulation came to 4.5%.
On the same count and under the same terms, the value for `NC(N)=NN=C(/C=C/c1ccc([N+](=O)[O-])o1)/C=C/c1ccc([N+](=O)[O-])o1` was 56.2%; that for `O=C1c2ccccc2CCc2ccccc21` was -0.9%; that for `Oc1ccccc1` was 0.2%.
On the same count and under the same terms, next, `CCOC(=O)c1ccc(NC(=O)CN2CCCCC2)cc1`: -1.8%; `COc1ccccc1OC(=O)Oc1ccccc1OC`: 0.3%; `CC1(C)CO[C@@H](CC(=O)O)CN1`: 0.1%.
Still for that read-out and setting: the value for `CCCCN=C(N)N=C(N)N` was 0.9%.
For the compound `O=C(O)CCC(=O)C(=O)O`, the nuclear beta-catenin stimulation is -0.1%.
For the compound `Cc1ccc(CCn2c3c(c4cc(Cl)ccc42)CN(C)CC3)cn1`, the nuclear beta-catenin stimulation came out at 0.7%.
Same read-out and setting: the value for `C[C@@H](N)C(=O)O` was 0%.
The same measure, in the same setting: next, `CCc1nnc(NS(=O)(=O)c2ccc(N)cc2)s1`: 2%; `NS(=O)(=O)c1cc(-c2nn[nH]n2)c(NCc2cccs2)cc1Cl`: -0.1%; `O=C(O)CNC(=O)CNC(=O)CNC(=O)CSC(=O)c1ccccc1`: -1.6%.
The same measure, in the same setting: next, `CCCCCCCCCCCCCCCCCCN(C)C`: -1.1%.
As for `Oc1cccc(-c2c3nc(c(-c4cccc(O)c4)c4ccc([nH]4)c(-c4cccc(O)c4)c4nc(c(-c5cccc(O)c5)c5ccc2[nH]5)CC4)C=C3)c1`, the nuclear beta-catenin stimulation was -1.7%.
On the same count and under the same terms, next, `C=CCNc1nc(NCC=C)nc(N2CCN(C(c3ccc(F)cc3)c3ccc(F)cc3)CC2)n1`: -1%.
Turning to `O=C(CCN1CCN(CCO)CC1)N1c2ccccc2Sc2ccc(C(F)(F)F)cc21`, the nuclear beta-catenin stimulation was 1.4%.
On to `COc1ccc(OC(=O)N(CC(=O)O)Cc2ccc(OCCc3nc(-c4ccccc4)oc3C)cc2)cc1`, for which the nuclear beta-catenin stimulation is -0.5%.
Same read-out and setting: the value for `Oc1ccc(CCNCCCCCCNCCc2ccccc2)cc1O` was 0.9%.

The next experiment in a line: stimulators of insulin release from INS-1E, primary screen, cell-based, 5 mM glucose, NPC library (AID 1117329). The settings on record: rat INS-1E insulin secretion, at 10 µM, stronger effect = higher value.
On to `CCCCCCCC/C=C/C(=O)O`, for which the insulin secretion stimulation was 1.9% (inactive).
Still for that read-out and setting: the value for `O=C(OCC(COC(=O)c1cccnc1)(COC(=O)c1cccnc1)COC(=O)c1cccnc1)c1cccnc1` was 1.6% (inactive).
As to `CCCCC(O)/C=C(C)/C=C/C=C/C(=O)N1CCCC1=O` (stereo not drawn), the insulin secretion stimulation was 0.3% (inactive).
On the same count and under the same terms, the value for `CCCCCCCC/C=C\CCCCCCCCN` was -0.6% (inactive); that for `C[N+](C)(CCOc1ccccc1)Cc1cccs1` was 2.65% (inactive).
On the same count and under the same terms, next, `CCCOc1ccc2c(c1)CC[C@@H]1[C@@H]2CC[C@]2(C)C(OC)CC[C@@H]12` (stereo partly drawn): -0.1% (inactive); `NS(=O)(=O)c1ccc(Cl)c(S(N)(=O)=O)c1`: -1.3% (inactive); `COc1ccc2c(c1)c(CC(=O)OC/C=C(\C)CC/C=C(\C)CCC=C(C)C)c(C)n2C(=O)c1ccc(Cl)cc1`: 2.1% (inactive).
The same measure, in the same setting: next, `O=S(=O)(O)CC(S)CS` (stereo not drawn): -3.4% (inactive).
For the compound `Cc1ccc2ccc(Cl)cc2n1`, the insulin secretion stimulation is 1.25% (inactive).
Same read-out and setting: next, `NC(=O)NS(=O)(=O)c1ccc(Cl)cc1`: 3.4% (inactive); `COc1cccc(CCc2ccccc2OCC(CN(C)C)OC(=O)CCC(=O)O)c1` (stereo not drawn): 11.9% (inactive).
As to `Cc1cc(O)c(Cl)c(C)c1Cl`, the insulin secretion stimulation was -1.8% (inactive).
The same measure, in the same setting: the value for `COc1cccc2c1C(=O)c1c(O)c3c(c(O)c1C2=O)C[C@@](O)(C(=O)CO)C[C@@H]3O[C@H]1C[C@H](N)[C@H](O[C@@H]2CCCCO2)[C@H](C)O1` was 0.2% (inactive); that for `CCCCCCCCCC(=O)O` was 3.3% (inactive); that for `O=C(CCN1CCC(c2ccccc2)C1)c1ccc2c(c1)OCCO2` (stereo not drawn) was 0% (inactive).
The same measure, in the same setting: the value for `CNC(=O)c1cnn(-c2nc(N)c3ncn([C@@H]4O[C@H](CO)[C@@H](O)[C@H]4O)c3n2)c1` was -0.3% (inactive); that for `O=C(O)Cc1cn(-c2ccccc2)nc1-c1ccc(Cl)cc1` was 0.6% (inactive); that for `CC1(S(=O)(=O)O)CC(=O)c2ccccc2C1=O` (stereo not drawn) was -0.7% (inactive).
The same measure, in the same setting: next, `OCCCc1ccccc1`: 3.2% (inactive); `NC(N)=NN=C(/C=C/c1ccc([N+](=O)[O-])o1)/C=C/c1ccc([N+](=O)[O-])o1`: 6% (inactive).
In the case of `O=C1c2ccccc2CCc2ccccc21`, the insulin secretion stimulation was 2.7% (inactive).
On the same count and under the same terms, the value for `Oc1ccccc1` was -0.2% (active).
The same measure, in the same setting: the value for `CCOC(=O)c1ccc(NC(=O)CN2CCCCC2)cc1` was 3.5% (inactive); that for `COc1ccccc1OC(=O)Oc1ccccc1OC` was -2.4% (inactive).
Same read-out and setting: next, `CC1(C)CO[C@@H](CC(=O)O)CN1`: 0.5% (inactive).
On to `CCCCN=C(N)N=C(N)N`, for which the insulin secretion stimulation is -1.1% (inactive).
As for `O=C(O)CCC(=O)C(=O)O`, the insulin secretion stimulation was -2.2% (inactive).
Regarding `Cc1ccc(CCn2c3c(c4cc(Cl)ccc42)CN(C)CC3)cn1`, the insulin secretion stimulation was 42% (active).
With `C[C@@H](N)C(=O)O`, the insulin secretion stimulation was -2.7% (inactive).
For the compound `CCc1nnc(NS(=O)(=O)c2ccc(N)cc2)s1`, the insulin secretion stimulation was -0.8% (inactive).
On the same count and under the same terms, the value for `NS(=O)(=O)c1cc(-c2nn[nH]n2)c(NCc2cccs2)cc1Cl` was 6.5% (inactive); that for `O=C(O)CNC(=O)CNC(=O)CNC(=O)CSC(=O)c1ccccc1` was 1.2% (inactive).
Turning to `CCCCCCCCCCCCCCCCCCN(C)C`, the insulin secretion stimulation is 0.9% (inactive).
Still for that read-out and setting: the value for `Oc1cccc(-c2c3nc(c(-c4cccc(O)c4)c4ccc([nH]4)c(-c4cccc(O)c4)c4nc(c(-c5cccc(O)c5)c5ccc2[nH]5)CC4)C=C3)c1` was -1.15% (inactive); that for `C=CCNc1nc(NCC=C)nc(N2CCN(C(c3ccc(F)cc3)c3ccc(F)cc3)CC2)n1` was -0.6% (inactive).
Turning to `O=C(CCN1CCN(CCO)CC1)N1c2ccccc2Sc2ccc(C(F)(F)F)cc21`, the insulin secretion stimulation is 8.2% (inactive).
Regarding `COc1ccc(OC(=O)N(CC(=O)O)Cc2ccc(OCCc3nc(-c4ccccc4)oc3C)cc2)cc1`, the insulin secretion stimulation was -0.3% (inactive).
As to `Oc1ccc(CCNCCCCCCNCCc2ccccc2)cc1O`, the insulin secretion stimulation is 27.8% (active).
